In the library only some 7.5% were active in any assay of this set; here they are far more common.
FLuc modulator – qHTS profiling assay for firefly luciferase inhibitor/activator using purifed enzyme and Km concentrations of substrates (counterscreen for miR-21 project). AID 588342, 2011. purified FLuc, Km substrates, luminescence inhibition. Potency, µM (titrated, usually from 57.5 µM), for inactives: at the highest dose activity change, negative = inhibition, usual class: inhibitors. hit rate 6.9% among 360,000;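 note: plate controls were vehicle for no effect and reference inhibitor for full effect; nearly all actives have a fitted effect of over 55% in size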
Target sequence (P08659 whole entry, looked up): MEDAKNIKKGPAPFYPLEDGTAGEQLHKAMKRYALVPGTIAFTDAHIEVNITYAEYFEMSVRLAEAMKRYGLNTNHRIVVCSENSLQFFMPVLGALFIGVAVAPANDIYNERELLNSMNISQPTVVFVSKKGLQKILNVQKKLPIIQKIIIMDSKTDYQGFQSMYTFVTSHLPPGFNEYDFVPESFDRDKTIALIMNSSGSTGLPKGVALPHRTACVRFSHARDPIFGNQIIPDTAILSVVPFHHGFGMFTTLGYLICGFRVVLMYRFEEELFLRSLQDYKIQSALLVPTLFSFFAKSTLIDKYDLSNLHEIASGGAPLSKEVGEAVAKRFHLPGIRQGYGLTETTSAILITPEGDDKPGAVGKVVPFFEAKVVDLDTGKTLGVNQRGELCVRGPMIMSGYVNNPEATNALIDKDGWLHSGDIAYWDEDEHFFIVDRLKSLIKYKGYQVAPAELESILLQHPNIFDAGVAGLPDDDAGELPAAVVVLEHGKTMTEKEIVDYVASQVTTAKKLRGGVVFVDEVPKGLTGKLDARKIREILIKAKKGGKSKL
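Purified P. pyralis luciferase, 10 nM final, with Km-level 10 uM D-luciferin and 10 uM ATP in 50 mM Tris acetate pH 7.5, 10 mM Mg acetate, 0.01% Tween-20, 0.05% BSA; 6-point qHTS titration about 60 µM downward; luminescence read.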
Rab9 prom act – qHTS Assay for Rab9 Promoter Activators; hit rate 2.8% among 320,000; Potency, µM (highest dose often 9.22 µM), inactives show at the top dose activation, negative = inhibition, hits mostly activators; Huh7 Rab9 promoter-luciferase reporter, luminescence, 24 h; note: % of control where 0% means no effect; nearly all actives have a fitted effect of over 60% in size
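Rab9 promoter-driven luciferase in stably transfected Huh7 cells; 1500 cells/well rested 2 h, exposed to compound in DMSO for 24 h at 37 °C, 5% CO2. Luminescence read 10 min after adding luciferase reagent at ambient temperature.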
NPC1 prom act – qHTS Assay for NPC1 Promoter Activators | Huh7 NPC1 promoter luciferase reporter, 24 h | Potency, µM (top dose mostly 9.22 µM), inactives show top-dose activation, hits mostly activators | hit rate 2.4% among 320,000 | AID 485313, 2010; note: % of control where 0% means no effect; nearly all actives have a fitted effect of over 60% in size
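Compounds in DMSO were transferred onto Huh7 NPC1-luciferase reporter cells pre-incubated 2 h; after 24 h at 37 °C, Amplite reagent was dispensed and luminescence recorded 10 min later.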
ELG1 genotox – qHTS screen for small molecules that induce genotoxicity in human embryonic kidney (HEK293T) cells expressing luciferase-tagged ELG1. AID 504466, 2011. hit rate 1.3% among 330,000. HEK293T ELG1-luciferase reporter, luminescence, 16 h. Potency, µM (series often up to 46 µM), for the others: at the top dose activity change, positive = activation, most hits filed as activators; note: % of control where 0% means no effect; nearly all actives have a fitted effect of over 60% in size
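DMSO vehicle served as control against compound-treated ELG1-luciferase HEK293T cells; exposure lasted 16 hr at 37 °C and 5% CO2, followed by ONE-Glo luminescence detection after 30 min.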
SMN2 splice up – qHTS Assay for Enhancers of SMN2 Splice Variant Expression; HEK293 SMN2-luciferase splicing reporter, luminescence, 30-36 h; Potency, µM (highest dose often 46.1 µM), inactives show top-dose activity change, positive = activation, usual class: activators; hit rate 2.8% among 210,000; note: % of control where 0% means no effect; nearly all actives have a fitted effect of over 55% in size
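HEK293 cells carry an SMN2 minigene-luciferase reporter in which exon 7 inclusion puts luciferase in frame. Cells were seeded at 2000 cells/well, attached for 10-12 hours, then exposed to compounds for 30-36 hours at 37C before ONE-Glo luminescence.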
Luc counter – Counterscreen for Luciferase (Kinase-Glo TM) Inhibition | hit rate 0.28% among 200,000 | AID 1379, 2008 | Potency, µM (series often up to 38.3 µM), inactives show at the top dose activity change, negative = inhibition, most hits filed as inhibitors | Luciferin 4-monooxygenase (Photuris pensylvanica), Q27757 | Kinase-Glo luciferase, ATP luminescence, 8 min; note: % is set by controls: 0 for no effect and ±100 for the full control effect; nearly all actives have a fitted effect of over 60% in size
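Recombinant Kinase-Glo luciferase, 10 uM ATP (linear range), luciferin; imidazole pH 7.2 / KCl / MgCl2 / Tween / BSA buffer; 8 min RT; luminescence.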
The depositor's hits bear a star; [ ] = another dose, or the depositor's remark. Calls come from the whole dose curve; as a rule, active = well fitted curve in the direction sought with a large enough effect; inconclusive = small, poorly fitted or top-dose-only effect, or another doubt; inactive = no such curve, though single readings can be large; an effect the other way counts as inactive or inconclusive. Potency is the fitted concentration of half-maximal effect.

COc1ccc(-c2cc(C(=O)NC(C)C)no2)cc1 was read as FLuc modulator 5.4µM*, Rab9 prom act 1.1µM*, NPC1 prom act 2.5µM*, ELG1 genotox 6.5µM*, SMN2 splice up 13µM* and Luc counter -3%.
For O=C(CSc1nc2ccccc2nc1SCC(=O)N1CCOCC1)N1CCOCC1 the results were FLuc modulator -2%, Rab9 prom act -2%, NPC1 prom act -1%, ELG1 genotox -7%, SMN2 splice up 1% and Luc counter 0%.
`COc1cccc(NC(=O)N2CCc3ccccc3C2)c1` gave FLuc modulator 17µM*, Rab9 prom act 2.8µM*, NPC1 prom act 4µM* and ELG1 genotox inconclusive.
For COc1cc2ccccc2cc1C(=O)NC(=S)Nc1cccc(C(=O)O)c1 the results were FLuc modulator 13µM*, Rab9 prom act 2.2µM*, NPC1 prom act inconclusive, ELG1 genotox 17%, SMN2 splice up 20% and Luc counter 2%.
O=C(NNC(=O)c1ccccc1OCc1ccccc1)c1ccccc1O was read as FLuc modulator 19µM*, Rab9 prom act -20%, NPC1 prom act -13% and ELG1 genotox 6%.
O=c1c2ccccc2nnn1-c1ccc(Br)cc1 was read as FLuc modulator inconclusive, Rab9 prom act 2.2µM*, NPC1 prom act 3.2µM* and ELG1 genotox inconclusive.
Cc1csc(NC(=O)CSCC(=O)O)c1-c1nc2ccccc2s1 was read as FLuc modulator -5%, Rab9 prom act 0%, NPC1 prom act -4% and ELG1 genotox 4%.
For c1ccc(-c2nnsc2Sc2ccccn2)cc1 the results were FLuc modulator 17µM*, Rab9 prom act 23%, NPC1 prom act 15%, ELG1 genotox 4%, SMN2 splice up -11% and Luc counter 2%.
CCN(C(=O)COC(=O)/C=C/c1cccc([N+](=O)[O-])c1)c1ccccc1 was read as FLuc modulator -1%, Rab9 prom act -3%, NPC1 prom act 1%, ELG1 genotox 1%, SMN2 splice up 9% and Luc counter -1%.
CCOC(=O)C1CCN(c2nc(-c3ccc(Br)cc3)cs2)CC1 was read as FLuc modulator -2%.
For O=C(c1ccc(-c2ccccc2)cc1)C1CCCN(C(=O)c2ccncc2)C1 (stereo not drawn) the results were FLuc modulator -1%, Rab9 prom act -2%, NPC1 prom act -2%, ELG1 genotox 4% and Luc counter -4%.
O=C(Nc1ccc2c(c1)OCO2)c1cc(-c2ccc(Cl)cc2)on1 was read as FLuc modulator -1% and SMN2 splice up 9%.
Screening COc1ccccc1C(=O)NCCC(=O)NCC(c1ccccc1)N(C)C (stereo not drawn) returned FLuc modulator 13µM*, Rab9 prom act -2%, NPC1 prom act 2% and ELG1 genotox 6%.
`CSc1ccccc1N=Cc1nc(-c2ccccc2)oc1O` gave FLuc modulator 9.5µM*, Rab9 prom act -4%, NPC1 prom act 1%, ELG1 genotox inconclusive, SMN2 splice up 28% and Luc counter 7%.
Screening COC(=O)c1sccc1NC(=O)Nc1ccc(C(C)=O)cc1 returned FLuc modulator 2.1µM*, Rab9 prom act 10%, NPC1 prom act 0% and ELG1 genotox 18µM*.
Screening Cc1ccc(CSc2ncnc3c2cnn3-c2ccccc2)cc1 returned FLuc modulator -20%, Rab9 prom act 7%, NPC1 prom act 2%, ELG1 genotox 4%, SMN2 splice up -22% and Luc counter -3%.
O=C(N/N=C/c1cccc([N+](=O)[O-])c1)c1cc(-c2ccccc2)nc2ccccc12 was read as FLuc modulator 2%, Rab9 prom act 0%, NPC1 prom act -3%, ELG1 genotox 5%, SMN2 splice up -2%[1.84 µM] and Luc counter -5%.
CCCCN1C(=O)/C(=C/C=C2/CC(C)(C)CN2C)SC1=S was read as FLuc modulator 9.5µM*, Rab9 prom act inconclusive, NPC1 prom act 28%, ELG1 genotox inconclusive, SMN2 splice up 16% and Luc counter 0%.
`Cc1cc(C)nc(NC(=O)c2cccc(Br)c2)n1` gave FLuc modulator 8%, Rab9 prom act 4%, NPC1 prom act 0% and ELG1 genotox 2%.
`Cc1ccccc1CN1CCN(c2nc3ccccc3s2)CC1` gave FLuc modulator 4.8µM*, Rab9 prom act 1.4µM*, NPC1 prom act 1.6µM* and ELG1 genotox 21µM*.
`O=C(c1cc2ncc(Br)cn2n1)N1CCN(C(=O)c2ccco2)CC1` gave FLuc modulator 4%, Rab9 prom act -10%, NPC1 prom act -2%, ELG1 genotox -5%, SMN2 splice up 15% and Luc counter 0%.
For COc1cccc(/C=N/NC(=O)CNC(=O)/C=C\c2ccccc2)c1O the results were FLuc modulator 11µM*, Rab9 prom act -12%, NPC1 prom act -6% and ELG1 genotox 18%.
Screening O=C(NNC(=O)c1ccccc1O)c1ccc(Cl)cc1 returned FLuc modulator 9.5µM*, Rab9 prom act inconclusive, NPC1 prom act inconclusive, ELG1 genotox inconclusive, SMN2 splice up 18% and Luc counter -6%.
`CC1(C(=O)Nc2nc3ccccc3s2)CC1(Br)Br` (stereo not drawn) gave FLuc modulator 21µM*, Rab9 prom act inconclusive, NPC1 prom act inconclusive and ELG1 genotox inconclusive.
For Cc1cccc(NC(=O)N2CCCCCC2)c1 the results were FLuc modulator inconclusive, Rab9 prom act inconclusive, NPC1 prom act 25% and ELG1 genotox inconclusive.
Screening CCN(CC)CCNC(=S)Nc1ccc(F)cc1 returned FLuc modulator -1%, Rab9 prom act 0%, NPC1 prom act 0%, ELG1 genotox -1%, SMN2 splice up 8% and Luc counter -1%.
`COc1ccc(C(=O)Cc2cc3ccccc3oc2=O)cc1` gave FLuc modulator 12µM*, Rab9 prom act inconclusive, NPC1 prom act 3.5µM* and ELG1 genotox inconclusive.

Compound activity: PubChem, National Center for Advancing Translational Sciences (NCATS)
